This passage reports Potency and viability results from PubChem BioAssay (NCATS).

Inconclusive results are not listed. A number with no mark means an inactive call. The source made the active and inactive calls. The call rests on the fitted dose curve; in most records, active means well fitted cell-killing curve with a large enough effect; inconclusive means small, poorly fitted or top-dose-only effect, or effect the other way; inactive means no such curve, though single readings can be large or run the other way.

Experiment [1] in a line: Quantitative High-Throughput drug screen in 47 multiple myeloma cell lines against the NCATS MIPE library collection: KMS28PE_JCRB cell viability assay (AID 1918983). Further: nearly all actives have a fitted effect of over 35% in size. The gist of the method: (§1)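 qHTS format: cells plated (500/well), pin-dosed with MIPE 4.0 compounds, kept 48 h at 37 °C. Readout was CellTiter-Glo luminescence, median RLU.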
Experiment [2] in a line: Quantitative High-Throughput drug screen in 47 multiple myeloma cell lines against the NCATS MIPE library collection: OPM1_PLB cell viability assay (AID 1918989). Further: nearly all actives have a fitted effect of over 40% in size. A digest of the protocol:
as §1

Experiment [3] in a line: Quantitative High-Throughput drug screen in 47 multiple myeloma cell lines against the NCATS MIPE library collection: XG6_PLB cell viability assay (AID 1919865). Further: nearly all actives have a fitted effect of over 40% in size. The gist of the method:
as §1

Experiment [4] is described as follows: Quantitative High-Throughput drug screen in 47 multiple myeloma cell lines against the NCATS MIPE library collection: OPM2_DSMZ cell viability assay (AID 1919872). Further: nearly all actives have a fitted effect of over 30% in size. A digest of the protocol: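 CellTiter-Glo luminescence (ATP) after 48 h compound exposure, 37C/5% CO2; 500 cells/well; MIPE 4.0 approved/investigational drugs pinned in; DMSO = 100%, media only = 0% viability.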

Experiment [5] can be described thus: Quantitative High-Throughput drug screen in 47 multiple myeloma cell lines against the NCATS MIPE library collection: OCIMY7_PLB cell viability assay (AID 1918987). Further: nearly all actives have a fitted effect of over 65% in size. A digest of the protocol: as §1
Experiment [6] can be described thus: Quantitative High-Throughput drug screen in 47 multiple myeloma cell lines against the NCATS MIPE library collection: VP6_DJ cell viability assay (AID 1919867). Further: nearly all actives have a fitted effect of over 40% in size. The gist of the method:
as §1

The nature of experiment [7]: Quantitative High-Throughput drug screen in 47 multiple myeloma cell lines against the NCATS MIPE library collection: PE2_PLB cell viability assay (AID 1919869). Further: nearly all actives have a fitted effect of over 35% in size. The gist of the method:
as §1

Experiment [8] is described as follows: Quantitative High-Throughput drug screen in 47 multiple myeloma cell lines against the NCATS MIPE library collection: RPMI8226_ATCC cell viability assay (AID 1919871). Further: nearly all actives have a fitted effect of over 30% in size. A digest of the protocol: as §1
Experiment [9] can be described thus: Quantitative High-Throughput drug screen in 47 multiple myeloma cell lines against the NCATS MIPE library collection: KMS28BM_JCRB cell viability assay (AID 1919874). Further: nearly all actives have a fitted effect of over 35% in size. A digest of the protocol:
as §1

Experiment [10] can be described thus: Quantitative High-Throughput drug screen in 47 multiple myeloma cell lines against the NCATS MIPE library collection: KMS34_JCRB cell viability assay (AID 1918985). Further: nearly all actives have a fitted effect of over 40% in size. A digest of the protocol: as §1
Experiment [11] is described as follows: Quantitative High-Throughput drug screen in 47 multiple myeloma cell lines against the NCATS MIPE library collection: PCM6_Riken cell viability assay (AID 1919870). Further: nearly all actives have a fitted effect of over 30% in size. The gist of the method:
as §1

Experiment [12] is described as follows: Quantitative High-Throughput drug screen in 47 multiple myeloma cell lines against the NCATS MIPE library collection: KMS11_JCRBsus cell viability assay (AID 1919873). Further: nearly all actives have a fitted effect of over 50% in size. The gist of the method: as §1
The nature of experiment [13]: Quantitative High-Throughput drug screen in 47 multiple myeloma cell lines against the NCATS MIPE library collection: UTMC2_PLB cell viability assay (AID 1919868). Further: nearly all actives have a fitted effect of over 55% in size. As to conditions: CellTiter-Glo ATP luminescence, 48 h; viability (% of DMSO control): at 45.8 µM (top of the series). The gist of the method: as §1
A short description of experiment [14]: Quantitative High-Throughput drug screen in 47 multiple myeloma cell lines against the NCATS MIPE library collection: OCIMY5_PLB cell viability assay (AID 1918988). Further: nearly all actives have a fitted effect of over 65% in size. A digest of the protocol: as §1
The nature of experiment [15]: Quantitative High-Throughput drug screen in 47 multiple myeloma cell lines against the NCATS MIPE library collection: SKMM1_PLB cell viability assay (AID 1919863). Further: nearly all actives have a fitted effect of over 35% in size. The conditions noted are these: SKMM1 myeloma viability, CellTiter-Glo ATP, 48 h; viability: stronger effect = lower value. A digest of the protocol:
as §1

Experiment [16] in a line: Quantitative High-Throughput drug screen in 47 multiple myeloma cell lines against the NCATS MIPE library collection: U266_ATCC cell viability assay (AID 1919864). Further: nearly all actives have a fitted effect of over 35% in size. A digest of the protocol:
as §1

Experiment [17] in a line: Quantitative High-Throughput drug screen in 47 multiple myeloma cell lines against the NCATS MIPE library collection: XG1_PLB cell viability assay (AID 1919866). Further: nearly all actives have a fitted effect of over 35% in size. A digest of the protocol: as §1
Experiment [18] is described as follows: Quantitative High-Throughput drug screen in 47 multiple myeloma cell lines against the NCATS MIPE library collection: L363_DSMZ cell viability assay (AID 1918984). Further: nearly all actives have a fitted effect of over 40% in size. The gist of the method: as §1
Potency means the concentration at half of the fitted maximal effect.

Take `Cc1cc2c(F)c(Oc3ncnn4cc(OC[C@@H](C)O)c(C)c34)ccc2[nH]1`: the Potency was 20.9 µM (active) in experiment [1], 20.9 µM (active) in [2], 0.743 µM (active) in experiment [3] and 23.5 µM (active) in experiment [4].
In the case of `O=c1ncn2nc(Sc3ccc(F)cc3F)ccc2c1-c1c(Cl)cccc1Cl`, the Potency result in experiment [1], in [8] and in experiment [9] was “inactive” in each case. Also, the Potency in experiment [5] was 16.6 µM (active); in experiment [2], 16.6 µM (active); in experiment [3], 13.2 µM (active); in experiment [6], 9.35 µM (active); in experiment [7], 3.72 µM (active).
Consider `CCc1ccc(CCOc2ccc(CC3SC(=O)NC3=O)cc2)nc1` (stereo not given), for which the Potency result in experiment [1], in experiment [10], in [2], in experiment [7], in [4] and in experiment [12] was “inactive” in each case. Also, the Potency result in experiment [9] is “inactive”. Besides, the Potency in experiment [11] was 18.7 µM (active).
`Cn1cnc([N+](=O)[O-])c1Sc1ncnc2nc[nH]c12`: in [1], the Potency entry is “inactive”. Further, the Potency in [5] was 11.8 µM (active); in experiment [2], 4.69 µM (active); in experiment [6], 16.6 µM (active); in experiment [13], 5.26 µM (active); in [7] it was 14.8 µM (active); in experiment [11], 11.8 µM (active). The Potency in [8] is 0.935 µM (active); in experiment [4] it was 0.833 µM (active); in experiment [9], 5.9 µM (active).
For `Cc1cc([C@@H](C)Nc2ccccc2C(=O)O)c2nc(N3CCOCC3)cc(=O)n2c1`, the Potency is 2.7 µM (active) in experiment [10]; 2.15 µM (active) in [5]; 38.2 µM (active) in experiment [14]; 17.1 µM (active) in experiment [2]; 27 µM (active) in [15]; 5.4 µM (active) in experiment [16]. For the same compound, the Potency in experiment [3] is 1.91 µM (active); in experiment [17], 4.29 µM (active); in experiment [6], 9.59 µM (active); in experiment [13], 3.82 µM (active); in experiment [7], 9.59 µM (active); in experiment [4], 42.9 µM (active).
Regarding `O=C(O)COCCN1CCN(C(c2ccccc2)c2ccc(Cl)cc2)CC1` (stereo not given), the Potency in experiment [18] was 0.296 µM (active). Also, the Potency result in [10], in [14], in [16], in experiment [3], in experiment [17] and in experiment [6] was “inactive” each time. Moreover, the Potency result in experiment [13], in [7], in experiment [11], in [4], in experiment [12] and in experiment [9] was “inactive” in each case. In addition, the viability in experiment [15] is 122%.
As to `OC[C@H](Cc1ccccc1)Nc1nc(Oc2ccc3c(c2)CCC3)nc2c1ncn2Cc1ccc(-c2ccccc2)cc1`, the Potency result in experiment [1], in [6], in experiment [11], in [8], in experiment [4] and in experiment [9] was “inactive” in each case. Further, the Potency in experiment [10] is 18.7 µM (active); in experiment [2] it was 11.8 µM (active).
Regarding `COc1cccc2cc(-c3nc(C4CCC(C(=O)O)CC4)n4ncnc(N)c34)[nH]c12` (stereo not given), the Potency in experiment [1] was 0.469 µM (active); in experiment [5], 4.18 µM (active); in [14], 1.32 µM (active); in [2] it was 2.35 µM (active); in experiment [15] it was 1.87 µM (active); in [17], 0.148 µM (active). For the same compound, the Potency was 0.833 µM (active) in experiment [6]; 0.235 µM (active) in experiment [13]; 0.372 µM (active) in experiment [7]; 0.59 µM (active) in experiment [8]; 2.96 µM (active) in experiment [4]; 0.132 µM (active) in experiment [12]. Further, the Potency in [9] was 1.48 µM (active).
Consider `Nc1nccc(-c2ccc3noc(-c4ccc(Cl)cc4)c3c2)n1`, for which the Potency entry in [1], in experiment [2], in experiment [13], in experiment [8], in [4] and in experiment [12] was “inactive” in each case. For the same compound, in experiment [9], the Potency result is “inactive”. The values for the Potency in experiment [5] and in [14] were 20.9 µM (active) and 18.7 µM (active), respectively.
Regarding `Cn1cc(-c2ccc3nnc(C(F)(F)c4ccc5ncccc5c4)n3n2)cn1`, the Potency entry in experiment [1], in [13], in [7], in experiment [11], in experiment [4] and in experiment [12] was “inactive” throughout. Further, the Potency result in [9] was “inactive”. Moreover, the Potency in experiment [14] is 16.6 µM (active).
With `Cn1cnc2c(F)c(Nc3ccc(Br)cc3Cl)c(C(=O)NOCCO)cc21`, the Potency in [1] is 9.35 µM (active); in [5], 0.0469 µM (active); in experiment [14], 9.35 µM (active); in experiment [15], 1.18 µM (active); in [16] it was 5.26 µM (active); in experiment [3] it was 0.418 µM (active). Also, the Potency in [17] was 0.0935 µM (active); in [6], 0.296 µM (active); in [7], 0.235 µM (active); in experiment [8], 0.935 µM (active). Moreover, the Potency entry in experiment [13] and in [12] was “inactive” each time.
With `Oc1cccc(-c2nc(N3CCOCC3)c3oc4ncccc4c3n2)c1`, the Potency was 0.0762 µM (active) in [1]; 0.382 µM (active) in [14]; 0.0855 µM (active) in experiment [2]; 0.054 µM (active) in experiment [16]; 0.136 µM (active) in [3]; 0.0382 µM (active) in experiment [13]. For the same compound, the figures for the Potency in [7] and in experiment [4] were 0.0855 µM (active) and 0.136 µM (active), respectively.
For `COc1ccc(-c2oc3cc(OC)ccc3c2C(=O)c2ccc(C#N)cc2)cc1`, the Potency in experiment [18] is 3.32 µM (active); in experiment [5], 14.8 µM (active); in experiment [3], 3.32 µM (active); in experiment [17], 8.33 µM (active). The Potency entry in experiment [10], in experiment [14], in experiment [2], in experiment [7], in experiment [8] and in [4] was “inactive” throughout. In addition, the Potency entry in experiment [12] is “inactive”.
